# High-throughput results as filed in PubChem.
# CCT modulator – High-Throughput Screening for Modulators of Cytosolic Chaperonin Activity. purified chaperonin ATPase assay, HTRF ADP detection, 30 min. activity change, % (concentration not given with the values), hits read low. 360,000 compounds, 0.3% hits; in the data active = activity change below about -30%
#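 We incubate TRiC, 40 or 20 nM final, with library compounds at 76 uM and 10 uM ATP for 30 min at 37 °C. ADP formed is detected with Transcreener HTRF reagents after 30 min at room temperature.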
# Mm-Cpn inhibitor – Inhibitors of TCP-1 ring complex (TRiC) of Methanococcus maripaludis (MmCpn): qHTS | Chaperonin Mm-Cpn (Methanococcus maripaludis) | purified Mm-Cpn ATPase, ADP Transcreener TR-FRET | Potency, µM (series often up to 76.9 µM), usual class: inhibitors | 330,000 compounds, 0.031% hits | AID 504842, 2011; also: nearly all actives have a fitted effect of over 80% in size
#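 Reaction buffer contained 30 mM Tris pH 7.4, 100 mM KCl, 5 mM MgCl2 and 1 mM DTT. Mm-CPN (25 nM final) hydrolysed 10 uM ATP over 30 min at 37°C; ADP was read by HTRF.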
# Glioma ERSR ind – qHTS for Inducers of the Endoplasmic Reticulum Stress Response (ERSR) in Human Glioma: qHTS | U87-MG GRP78 promoter luciferase reporter, 16 h | Potency, µM, most hits filed as activators | 420,000 compounds, 0.02% hits; also: series mostly up to about 76 µM; nearly all actives have a fitted effect of over 35% in size
#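 Stably transfected U87-MG glioma cells carrying a GRP78-based luciferase sensor; 16 h compound incubation. Luminescence end-point read 10 min after Bright-Glo addition at room temperature.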
# Akt phos inh – HTS Assay for Inhibitors of Akt Phophorylation: Primary Screen. 360,000 compounds, 0.32% hits. activity change, % for hits at 50 µM. Neuro2A IGF-stimulated pAkt S473 HTRF, 20 min; stronger effect = lower value; in the data active = activity change below about -80%; inconclusive = mostly about -51% to -80%
#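 Single-point screen (50 µM final compound) in Neuro2A cells stimulated 20 min with 6 nM IGF at 37 deg C. After lysis, Ser473-phosphorylated Akt read by HTRF (ex 330 nm, em 615/665 nm) as the 665/615 ratio.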
# GLS inhibitor – qHTS for Inhibitors of Glutaminase (GLS); AID 624170, 2012; 410,000 compounds, 0.21% hits; GLS enzymatic activity, qHTS titration; Potency, µM (top dose mostly 45.5 µM), usual class: inhibitors
#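 Assay buffer: 45 mM KH2PO4 pH 8.2, 0.02% Tween-20. hKGA acts on L-glutamine (1 mM solution added); product glutamate is reported by an oxidase/peroxidase Amplex Red coupling, with fluorescence taken at baseline and 30 min.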
# IDH1 R132H inh – qHTS for Inhibitors of mutant isocitrate dehydrogenase 1 (IDH1): qHTS; 390,000 compounds, 0.093% hits; IDH1-R132H enzyme, NADPH consumption, diaphorase/resazurin fluorescence; Isocitrate dehydrogenase [NADP] cytoplasmic (Homo sapiens), O75874; Potency, µM (series often up to 76.6 µM), actives largely listed as inhibitors; also: nearly all actives have a fitted effect of over 65% in size
# Target sequence (O75874 whole entry R132H, stated change not applied): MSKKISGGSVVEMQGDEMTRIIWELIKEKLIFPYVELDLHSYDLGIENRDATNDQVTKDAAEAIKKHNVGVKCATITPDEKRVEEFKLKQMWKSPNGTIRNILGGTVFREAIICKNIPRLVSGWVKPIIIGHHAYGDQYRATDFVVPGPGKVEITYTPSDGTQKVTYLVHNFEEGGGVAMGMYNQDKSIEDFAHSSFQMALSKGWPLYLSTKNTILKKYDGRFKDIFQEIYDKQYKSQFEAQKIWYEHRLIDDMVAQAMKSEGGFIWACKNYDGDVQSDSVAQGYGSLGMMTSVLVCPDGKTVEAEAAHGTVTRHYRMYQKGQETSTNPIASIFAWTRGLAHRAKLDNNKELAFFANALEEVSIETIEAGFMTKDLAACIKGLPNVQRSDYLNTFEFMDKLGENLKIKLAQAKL
#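 IDH1-R132H (0.5 ug/mL) preincubated 30 min with compound, then NADPH (0.016 mM) and alpha-KG (2 mM) added; 80 min at RT, pH 7.5. Remaining NADPH coupled via diaphorase/resazurin to fluorescence (540/590 nm); concentration-response curves normalized to no-enzyme control.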
# A number is an active result; – = inactive; ? = inconclusive; · = no result shown. Compounds with a hit are over-represented: about 0.85% of the library has one in this group of screens. Unless noted, calls follow the shape of the dose curve; as a rule, active = well fitted curve in the direction sought with a large enough effect; inconclusive = small, poorly fitted or top-dose-only effect, or another doubt; inactive = no such curve, though single readings can be large; an effect the other way counts as inactive or inconclusive.
SMILES,CCT modulator,Mm-Cpn inhibitor,Glioma ERSR ind,Akt phos inh,GLS inhibitor,IDH1 R132H inh
O=C(Nc1cc(F)cc(F)c1)c1sc(Cl)nc1-c1ccccc1,–,50µM,–,–,–,–
COc1ccc(C2C(C#N)=C(N)N(N(C)C)C3=C2C(=O)CC(C)(C)C3)cc1 (configuration not stated),–,–,–,–,–,–
Cc1cc(Cl)ccc1OCC(=O)NCCOc1nc(N2CCCCC2)nc(N2CCOCC2)n1,–,–,–,–,–,–
COc1ccccc1-c1ccnc(-n2ncc(C(=O)NCC3(N4CCOCC4)CCCC3)c2C)n1,·,·,–,·,·,·
Oc1ccc(-c2sc(Nc3ccccc3)n[n+]2-c2ccc(F)cc2)cc1,–,39.8µM,–,–,–,–
Cc1nc2ccc(S(=O)(=O)NCC(=O)N3CCN(c4ccccn4)CC3)cc2s1,–,–,–,-117%,–,–
NC(=O)C1CCCN(Cc2ccc3c(c2)CN(Cc2cn[nH]c2-c2ccc(F)cc2)CCO3)C1 (configuration not stated),·,·,–,·,·,·
Cc1cc(C(=O)Nc2ccccc2-c2nc(CNC(=O)C3(C)CCCCC3)c(C)o2)c(C)o1,·,·,–,·,·,·
COc1ccc(/C=C/C(=O)Nc2ccccc2C(=O)N2CCCC2)cc1,–,–,–,·,·,–
COc1ccc(N2C(=O)CC(Cc3ccccc3)C2=O)cc1 (configuration not stated),–,–,–,-88.6%,–,–
OC1CCN(Cc2ccc3c(c2)CN(C/C=C/c2ccco2)CCO3)CC1,·,·,–,·,·,·
CC(C)C(NS(C)(=O)=O)c1nnc2n1CCN(Cc1cccc3ncccc13)CC2 (configuration not stated),·,·,–,·,·,·
Fc1c(F)c(C(F)(F)F)c(F)c(F)c1N/N=C\c1cccs1,-36.9,–,–,–,–,–
Clc1ccc(CCNc2nc3ccccc3n3nnnc23)cc1,–,–,–,–,–,–
NC(=O)C1CCN(c2nc(-c3cccc4sc5ccccc5c34)cs2)CC1,·,–,·,·,·,·
COc1cc(O)oc1C=Nc1ccc(Cl)cc1,–,–,–,-119.2%,–,–
CN(CCO)C(=O)c1cn(C2CCN(Cc3cccc(C(F)(F)F)c3)CC2)nn1,·,·,–,·,·,·
Cc1ccc(C(=O)Nn2cnc3scc(-c4cccs4)c3c2=O)c(O)c1,-46.9,–,–,–,–,–
O=C(CCCOc1ccc(Cl)cc1)Nc1nncs1,–,–,–,-112%,–,–
CC1CCN(C(=S)NC(=O)c2ccccc2)CC1,–,–,–,-111%,–,–
COc1ccccc1-n1c(SCC(=O)O)nc2c(sc(=S)n2-c2ccc(Cl)c(C)c2)c1=O,–,–,–,–,–,–
O=C(CSc1nnc(-c2ccccc2)n1Cc1ccco1)Nc1ccc2c(c1)OCCO2,–,–,–,–,–,–
CN(C)S(=O)(=O)c1cccc(NC(=S)N/N=C/c2ccc(O)c(O)c2O)c1,–,–,–,–,7.9µM,–
COc1cc(C(=O)O)c2c(c1C)OC(=O)c1c(C)cc(O)c(C=O)c1O2,–,·,–,–,5.6µM,–
Oc1c(Br)cc(Cl)cc1C=Nc1ccc(N2CCOCC2)cc1,–,–,–,–,12.6µM,–
COc1ccc(N(C(=O)c2ccco2)S(=O)(=O)c2cccs2)cc1,–,–,?,-113.1%,–,–
